For 27 molecules, Potency and activity change, negative = inhibition results are on record in PubChem BioAssay (NCATS).

Each structure is given as a SMILES string. Where “and” joins values, the source holds several entries; their conditions need not be identical. Identical values can stand only once. Results filed as inconclusive are left out. Where a call stands in place of a potency, no number is given. Some compounds were tested as several samples or in several runs, with calls that do not always agree. Calls of active or inactive are those of the source. Unless noted, calls come from the whole dose curve.

A short description of assay [1]: Cytotoxicity counterscreen for inhibitors of SARS-CoV-2 cell entry (AID 1645845). Note: nearly all actives have a fitted effect of over 50% in size. The method, boiled down:
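Expi293F/hACE2 cells seeded overnight; cpd pin-transferred in DMSO, 1 h preincubation, + media, 48 h 37 C 5% CO2; ATPLite 1step luminescence; normalized to cells and no cells.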

Assay [2] is described as follows: Primary qHTS to identify inhibitors of SARS-CoV-2 cell entry (AID 1645846). Note: nearly all actives have a fitted effect of over 45% in size. Note: potency is the fitted concentration of half-maximal effect. Conditions: activity change, negative = inhibition: at 57.1 µM (top of the series) unless noted. In a few lines: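 HEK293 cells stably expressing human ACE2, pre-treated 1 h with compound, then infected with MLV particles pseudotyped with Wuhan-Hu-1 spike (C-terminal 19-aa truncation). Luciferase luminescence after 48 h at 37 °C, normalised to spike PP and bald PP.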
(Quantitative high-throughput screening tests each substance at several concentrations.)

Assay [3] in a line: Primary qHTS for inhibitors of nuclear receptor binding SET domain protein 2 (NSD2) in an isogenic RCH-ACV NSD2 p.E1099K mutant (9B) (AID 1645876; active = well fitted curve in the direction sought with a large enough effect; an effect the other way counts as inactive or inconclusive; note: nearly all actives have a fitted effect of over 70% in size; note: potency is the fitted concentration of half-maximal effect).
The nature of assay [4]: Primary qHTS for inhibitors of nuclear receptor binding SET domain protein 2 (NSD2) in an RCH-ACV wild type WT cells (2C) (AID 1645877; active = well fitted curve in the direction sought with a large enough effect; an effect the other way counts as inactive or inconclusive; note: nearly all actives have a fitted effect of over 70% in size; note: potency is the fitted concentration of half-maximal effect).
Another assay concerns the target Papain (Carica papaya) (UniProt P00784). Put plainly: Primary qHTS assay for inhibitors of the protease papain (AID 1645873; active = well fitted curve in the direction sought with a large enough effect; an effect the other way counts as inactive or inconclusive;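 note: papain turnover of Z-FR-AMC read as the AMC fluorescence gain over 10 min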).

Papain (Carica papaya), sequence (P00784 whole entry, looked up): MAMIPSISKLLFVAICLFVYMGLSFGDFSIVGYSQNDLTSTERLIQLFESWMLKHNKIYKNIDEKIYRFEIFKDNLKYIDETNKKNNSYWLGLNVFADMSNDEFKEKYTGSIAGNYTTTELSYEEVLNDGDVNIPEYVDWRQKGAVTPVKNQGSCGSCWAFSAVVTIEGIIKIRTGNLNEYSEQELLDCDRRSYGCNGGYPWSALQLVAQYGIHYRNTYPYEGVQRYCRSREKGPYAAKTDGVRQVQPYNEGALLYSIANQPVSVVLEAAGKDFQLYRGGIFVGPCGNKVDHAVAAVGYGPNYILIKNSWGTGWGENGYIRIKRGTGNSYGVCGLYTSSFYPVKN

Turning to `C[C@](N)(Cc1ccc(O)c(O)c1)C(=O)O`, the Potency entry in assay [1] and in assay [2] was “inactive” in each case. Moreover, the activity change, negative = inhibition in assay [2] is -1.67%.
In the case of `Cc1cc(SCc2sc(-c3ccc(C(F)(F)F)c(F)c3)nc2C)ccc1OCC(=O)O`, the Potency result in assay [1], in assay [2], in assay [3] and in assay [4] was “inactive” each time.
For the molecule `Cc1ncc([N+](=O)[O-])n1CCO`, in assay [1], the Potency entry is “inactive”. For the same molecule, the activity change, negative = inhibition in assay [2] was -22%.
In the case of `CO[C@@]12[C@H](COC(N)=O)C3=C(C(=O)C(C)=C(N)C3=O)N1C[C@@H]1N[C@@H]12`, the Potency entry in assay [1] is “inactive”. In addition, in assay [2], the Potency was 4.47 µM (active) and the activity change, negative = inhibition is -40.7%.
For `Cc1ccccc1N1C(=O)c2cc(S(N)(=O)=O)c(Cl)cc2NC1C` (configuration not stated), in that order: “inactive”, “inactive” and -97.4%.
In the same order, the values of `CS(=O)(=O)OCCCCOS(C)(=O)=O` are “inactive”, “inactive” and -16.9%.
Turning to `CC[C@@H]([C@H](C)O)n1ncn(-c2ccc(N3CCN(c4ccc(OC[C@@H]5CO[C@@](Cn6cncn6)(c6ccc(F)cc6F)C5)cc4)CC3)cc2)c1=O`, the activity change, negative = inhibition in assay [2] is -23.1%.
Same read-out and setting: next, `CN(Cc1cnc2nc(N)nc(N)c2n1)c1ccc(C(=O)N[C@@H](CCC(=O)O)C(=O)O)cc1`: -94.2%.
For the molecule `CCCN[C@H]1CCc2nc(N)sc2C1`, in assay [1], the Potency entry is “inactive”. Further, in assay [2], the Potency entry is “inactive” and the activity change, negative = inhibition was -3.81%.
As for `CC1Cc2ccccc2N1NC(=O)c1ccc(Cl)c(S(N)(=O)=O)c1` (configuration not stated), the Potency entry in assay [1] was “inactive”. Also, in assay [2], the Potency entry is “inactive” and the activity change, negative = inhibition came out at 3.64%.
As for `CC(S)C(=O)NCC(=O)O` (configuration not stated), the Potency result in assay [1] is “inactive”. In assay [2], the Potency result was “inactive” and the activity change, negative = inhibition was -22.2%.
As to `CC12CC3CC(C)(C1)CC(N)(C3)C2`, the Potency result in assay [1] and in assay [2] was “inactive” in each case. The activity change, negative = inhibition in assay [2] was -26.3%.
Take `C[n+]1ccccc1/C=N/O`: in assay [2], the Potency result is “inactive”.
Take `CN(C)CCN(C)CCc1ccc(Cl)c(Cl)c1`: the Potency entry in assay [1], in assay [3] and in assay [4] was “inactive” each time.
Turning to `NNc1nncc2ccccc12`, the Potency result in assay [1] was “inactive”. In assay [2], the Potency entry was “inactive” and the activity change, negative = inhibition worked out at 83.2% [at 27.1 µM].
As to `NC(=O)NO`, the Potency entry in assay [1] was “inactive”. In assay [2], the Potency entry was “inactive” and the activity change, negative = inhibition was -10.4%.
Take `CCCc1nc2c(C)cc(-c3nc4ccccc4n3C)cc2n1Cc1ccc(-c2ccccc2C(=O)O)cc1`: in assay [1], the Potency entry is “inactive”. Also, in assay [2], the Potency entry is “inactive” and the activity change, negative = inhibition is -3.28%.
With `C[C@@H](O)[C@H]1C(=O)N2C(C(=O)O)=C(S[C@@H]3CN[C@H](C(=O)N(C)C)C3)[C@H](C)[C@H]12`, the Potency entry in assay [1] is “inactive”. In assay [2], the Potency entry was “inactive” and the activity change, negative = inhibition is -22.9%.
In the case of `CCn1cc(C(=O)O)c(=O)c2cc(F)c(N3CCNCC3)cc21`, the Potency result in assay [1] and in assay [2] was “inactive” in each case. For the same molecule, the activity change, negative = inhibition in assay [2] was -15.8%.
With `NC12CC3CC(CC(C3)C1)C2`, the Potency result in assay [1] and in assay [2] was “inactive” throughout. The activity change, negative = inhibition in assay [2] was -26.7%.
Consider `CCCCc1nc(Cl)c(CO)n1Cc1ccc(-c2ccccc2-c2nn[nH]n2)cc1`, for which the Potency entry in assay [1] and in assay [2] was “inactive” throughout.
For the molecule `CN(C)CCc1c[nH]c2ccc(CS(=O)(=O)N3CCCC3)cc12`, the Potency result in assay [1] and in assay [2] was “inactive” in each case. Besides, in assay [2], the activity change, negative = inhibition is -5.24%.
Consider `CC(=O)O[C@]1(C(C)=O)CC[C@H]2[C@@H]3C=C(C)C4=CC(=O)CC[C@]4(C)[C@H]3CC[C@@]21C`, for which the Potency entry in assay [1] is “inactive”. Also, in assay [2], the Potency result is “inactive” and the activity change, negative = inhibition was -12.1%.
With `O=c1c(O)c(-c2ccc(O)c(O)c2)oc2cc(O)cc(O)c12`, the Potency result in assay [1] was “inactive”. Further, in assay [2], the Potency entry was “inactive” and the activity change, negative = inhibition is -12.3%.
For `COC[C@H]1OC(=O)c2coc3c2[C@@]1(C)C1=C(C3=O)C2CCC(=O)[C@@]2(C)C[C@H]1OC(C)=O` (some centres not stated), the Potency result (in assay [1]; with Papain (Carica papaya)) was “inactive” throughout. Besides, the activity change, negative = inhibition in assay [2] stood at 3.38%. Also, the Potency was 1.84 µM (active) and 7.42 µM (active) in assay [3]; 2.59 µM (active) and 18.3 µM (active) and 7.42 µM (active) in assay [4].
In the case of `Fc1ccc(C(OCCN2CCN(CCCc3ccccc3)CC2)c2ccc(F)cc2)cc1`, the Potency entry with Papain (Carica papaya) is “inactive”.
Still for that read-out and setting: next, `O=c1[nH]c2ccccc2n1C1CCN(CCCC(c2ccc(F)cc2)c2ccc(F)cc2)CC1`: “inactive”.
